Results taken from PubChem BioAssay (NCATS).
Results filed as inconclusive are left out. Calls of active or inactive are those of the source. Calls come from the whole dose curve; as a rule, active = well fitted curve in the direction sought with a large enough effect; inconclusive = small, poorly fitted or top-dose-only effect, or another doubt; inactive = no such curve, though single readings can be large; an effect the other way counts as inactive or inconclusive.

Experiments:
[1] = qHTS of pediatric cancer cell lines to identify multiple opportunities for drug repurposing: Primary screen for OHS-50 cells (AID 1347103); note: nearly all actives have a fitted effect of over 40% in size; note: potency is the fitted concentration of half-maximal effect;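 for activity change, negative = cytotoxic: plate controls were DMSO neutral control for no effect and bortezomib positive control for full effect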
In short: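 Cells (500-1,000/well) rested 5 h, then received compounds for 48 h; metabolically active cells were measured by CellTiter-Glo luminescence. Final concentrations spanned up to 46 µM (MIPE, 11-point) or 0.59 nM-46 µM (NPC, 8-point) in primary screens, 11-point in follow-ups.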

[2] = qHTS of pediatric cancer cell lines to identify multiple opportunities for drug repurposing: Primary screen for RD cells (AID 1347104); note: nearly all actives have a fitted effect of over 55% in size; note: potency is the fitted concentration of half-maximal effect;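 for activity change, negative = cytotoxic: plate controls were DMSO for no effect and bortezomib for full effect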
In short: (§1)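 Quantitative HTS format: each compound titrated (MIPE 11 points from 0.78 nM, NPC 8 points from 0.59 nM) onto cells plated 5 hours earlier. After 48 h at 37 degrees C, CellTiter-Glo luminescence was recorded.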

[3] = qHTS of pediatric cancer cell lines to identify multiple opportunities for drug repurposing: Primary screen for MG 63 (6-TG R) cells (AID 1347105); note: nearly all actives have a fitted effect of over 50% in size; note: potency is the fitted concentration of half-maximal effect; for activity change, negative = cytotoxic: % is set by controls: 0 for no effect and ±100 for the full control effect
In short: as §1

[4] = qHTS of pediatric cancer cell lines to identify multiple opportunities for drug repurposing: Primary screen for control Hh wild type fibroblast cells (AID 1347106);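 note: series mostly up to about 46 µM; % is set by controls: 0 for no effect and ±100 for the full control effect; a drop in luminescence marks cytotoxicity and a rise apparent proliferation; nearly all actives have a fitted effect of over 55% in size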
In short: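 Viability after 48 h compound treatment at 37C, 500-1,000 cells/well, read as ATP luminescence with CellTiter-Glo. Primary screens used 11-point (MIPE, 0.78 nM-46 µM) or 8-point (NPC, 0.59 nM-46 µM) final concentrations; follow-up screens used 11-point dilutions.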

[5] = qHTS of pediatric cancer cell lines to identify multiple opportunities for drug repurposing: Primary screen for Rh30 cells (AID 1347107); note: series mostly up to about 46 µM; % is set by controls: 0 for no effect and ±100 for the full control effect; nearly all actives have a fitted effect of over 75% in size
In short: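 Cells (500-1,000/well) in growth media were settled 5 h at 37 degrees C, then given compounds for 48 h. Viability was read as CellTiter-Glo luminescence. Primary runs used MIPE at 11 points (0.78 nM-46 µM) and NPC at 8 points (0.59 nM-46 µM); follow-ups used 11 points.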

[6] = qHTS of pediatric cancer cell lines to identify multiple opportunities for drug repurposing: Primary screen for Rh41 cells (AID 1347108);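 note: series mostly up to about 46 µM; luminescence drop marks cytotoxic hits; nearly all actives have a fitted effect of over 70% in size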
In short: as §1

Cc1ncc([N+](=O)[O-])n1CC(O)CCl (stereo unspecified)
inactive: Potency [1] | Potency [2] | Potency [3] | outcome [4] | outcome [5]

COc1ccc(Cl)cc1C(=O)NCCc1ccc(S(=O)(=O)NC(=O)NC2CCCCC2)cc1
inactive: Potency [1] | Potency [2] | Potency [3] | outcome [4] | outcome [5] | Potency [6]

CC(C)(C)C(=O)NCCCC(=O)O
inactive: Potency [1] | Potency [2] | Potency [3] | outcome [4] | outcome [5]

CC(=O)Oc1c(C)c(C)c2c(c1C)CC[C@@](C)(CCC[C@H](C)CCC[C@H](C)CCCC(C)C)O2
inactive: Potency [1] | Potency [2] | Potency [3] | outcome [4] | outcome [5]

N[C@@H](CSCCCO)C(=O)O
inactive: Potency [1] | Potency [2] | Potency [3] | outcome [4] | outcome [5]

C=CCn1c(=O)n([C@@H]2O[C@H](CO)[C@@H](O)[C@H]2O)c2nc(N)[nH]c(=O)c21
inactive: Potency [1] | Potency [2] | Potency [3] | outcome [4] | outcome [5] | Potency [6]

OCCN1CCN(CCCN2c3ccccc3Sc3ccc(Cl)cc32)CC1
active: Potency [1] 24.6 µM

C[C@]12C[C@H](O)[C@H]3[C@@H](CCC4=CC(=O)CC[C@@]43C)[C@@H]1CC[C@@H]2C(=O)CO
inactive: Potency [1] | Potency [2] | Potency [3] | outcome [4] | outcome [5]

C[C@H]1O[C@@H](n2cc(F)c(=O)[nH]c2=O)[C@H](O)[C@@H]1O
inactive: Potency [1] | Potency [2] | Potency [3] | outcome [4] | outcome [5]

CO/N=C(\C(=O)N[C@@H]1C(=O)N2C(C(=O)O)=C(CSc3nc(=O)c(O)nn3C)CS[C@H]12)c1csc(N)n1
inactive: Potency [1] | Potency [2] | Potency [3] | outcome [4] | outcome [5] | Potency [6]

CC12CCC(CC1)C(C)(C)O2
inactive: Potency [1] | Potency [2] | Potency [3] | outcome [4] | outcome [5]

O=C(Oc1ccccc1C(=O)O)c1ccccc1O
inactive: Potency [1] | Potency [2] | Potency [3] | outcome [4] | outcome [5]

O=C(O)Cc1sc(-c2ccccc2)nc1-c1ccc(Cl)cc1
inactive: Potency [1] | Potency [2] | Potency [3] | outcome [4] | outcome [5]

O=C1c2c(O)cccc2Cc2cccc(O)c21
inactive: Potency [1] | Potency [2] | Potency [3] | outcome [4] | outcome [5] | Potency [6]

OCC(O)CN1CCN(c2ccccc2)CC1 (stereo unspecified)
inactive: Potency [1] | Potency [2] | Potency [3] | outcome [4] | outcome [5]

CN(C)CCOC(C)(c1ccccc1)c1ccccn1 (stereo unspecified)
inactive: Potency [1] | Potency [2] | Potency [3] | outcome [4] | outcome [5] | Potency [6]

CC(C)c1c(C(=O)Nc2ccccc2)c(-c2ccccc2)c(-c2ccc(F)cc2)n1CC[C@@H](O)C[C@@H](O)CC(=O)O
active: Potency [1] 15.5 µM | Potency [3] 6.68 µM
inactive: Potency [2]

CN(C)CC[C@@H](c1ccc(Cl)cc1)c1ccccn1
inactive: Potency [1] | Potency [2] | Potency [3] | outcome [4] | outcome [5] | Potency [6]

O=c1[nH]c(=O)c2[nH]c(=O)[nH]c2[nH]1
inactive: activity change, negative = cytotoxic [1] -8.33% [at 11.5 µM] | activity change, negative = cytotoxic [2] 1.57% [at 9.22 µM] | activity change, negative = cytotoxic [3] -26.1% [at 9.22 µM] | activity change, negative = cytotoxic [4] 8.6% [at 9.22 µM] | activity change, negative = cytotoxic [5] 2.78% [at 9.22 µM] | activity change, negative = cytotoxic [6] -6.34% [at 9.22 µM]

N[C@@H](CSSC[C@H](N)C(=O)O)C(=O)O
inactive: activity change, negative = cytotoxic [1] 6.93% [at 0.73 µM] | activity change, negative = cytotoxic [2] 5.61% [at 0.597 µM] | activity change, negative = cytotoxic [3] 0.733% [at 0.597 µM] | activity change, negative = cytotoxic [4] 21.8% [at 0.597 µM] | activity change, negative = cytotoxic [5] 12% [at 0.597 µM] | activity change, negative = cytotoxic [6] 8.25% [at 0.597 µM]

CCCCCCCCCCCCCCCC(=O)NCCO
inactive: Potency [1] | Potency [2] | Potency [3] | outcome [4] | outcome [5]

NC(=O)N/N=C/c1ccc([N+](=O)[O-])o1
inactive: Potency [1] | Potency [2] | Potency [3] | outcome [4] | outcome [5] | Potency [6]

CCOC(CN1CCN(CC(C)C(=O)c2ccccc2)CC1)c1ccccc1 (stereo unspecified)
inactive: Potency [1] | Potency [2] | Potency [3] | outcome [4] | outcome [5] | Potency [6]

O=C1NS(=O)(=O)c2ccccc21
inactive: Potency [1] | Potency [2] | Potency [3] | outcome [4] | outcome [5] | Potency [6]

CCC(=O)c1ccc(O)cc1
inactive: Potency [1] | Potency [2] | Potency [3] | outcome [4] | outcome [5]

COc1ccc2c(c1)C(=O)N(CCc1ccc(S(=O)(=O)NC(=O)NC3CCCCC3)cc1)C(=O)C2(C)C
inactive: Potency [1] | Potency [2] | Potency [3] | outcome [4] | outcome [5] | Potency [6]

NCCNCCNCCN
inactive: Potency [1] | Potency [2] | Potency [3] | outcome [4] | outcome [5] | Potency [6]

CC[N+](CC)(CC)CCOc1ccc(/C=C/c2ccccc2)cc1
active: Potency [1] 3.47 µM | Potency [2] 15 µM

C[C@@H]1CN(c2c(F)c(F)c3c(=O)c(C(=O)O)cn(C4CC4)c3c2F)C[C@H](C)N1
inactive: Potency [1] | Potency [2] | Potency [3] | outcome [4] | outcome [5]

CCC(=O)Nc1ccc(O)cc1
inactive: Potency [1] | Potency [2] | Potency [3] | outcome [4] | outcome [5]

NC(N)=NCCC[C@H](N)C(=O)O
inactive: activity change, negative = cytotoxic [1] -1.99% [at 6.18 µM] | activity change, negative = cytotoxic [2] 2.4% [at 4.84 µM] | activity change, negative = cytotoxic [3] -20.2% [at 4.84 µM] | activity change, negative = cytotoxic [4] 15% [at 4.84 µM] | activity change, negative = cytotoxic [5] 18% [at 4.84 µM] | activity change, negative = cytotoxic [6] 10.4% [at 4.84 µM]

CC[C@@]1(c2ccccc2)NC(=O)N(C)C1=O
inactive: Potency [1] | Potency [2] | Potency [3] | outcome [4] | outcome [5] | Potency [6]
